# Assay outcomes from PubChem.
# Only some compounds are listed: those with a hit (about 19% of all), similar ones and a draw of the others.
# TDP1 cell noCPT: qHTS for Inhibitors of human tyrosyl-DNA phosphodiesterase 1 (TDP1): qHTS in cells in absence of CPT; 420,000 compounds, 15% hits; Potency, µM (top dose mostly 46.2 µM), inactives show at the highest dose activity change, negative = growth inhibition, most hits filed as inhibitors; DT40 Tdp1-/- hTDP1 cells, no CPT, ATP luminescence, 48 h; AID 686978, 2013; further: potency means the concentration at half of the fitted maximal effect; nearly all actives have a fitted effect of over 55% in size
#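 Cells were dispensed at 400 per well, compounds added by pin tool, plates incubated ≥48 hr at 37 °C, then CellTiter-Glo added for 30 min at room temperature before luminescence reading. Line: DT40 Tdp1-/- complemented with hTDP1; camptothecin omitted.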
# HT1080-NT tox: qHTS for induction of synthetic lethality in tumor cells producing 2HG: qHTS for the HT-1080-NT fibrosarcoma cell line | HT-1080-NT fibrosarcoma viability, CellTiter-Glo ATP luminescence, 48 h | Potency, µM (doses to about 46.1 µM), inactives show at the highest dose activity, negative = less viability, actives largely listed as cytotoxic | 360,000 compounds, 1.6% hits | AID 686970, 2013;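 further: NT is the 2HG producing partner of a matched IDH1 knockdown line; potency means the concentration at half of the fitted maximal effect; 0% = DMSO-treated cells and -100% = media-only wells without cells; nearly all actives have a fitted effect of over 55% in size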
#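 HT-1080-NT; 750 cells/well; 5% FBS RPMI; 48 h compound, 37 degrees C; CellTiter-Glo luminescence; curve fitting and curve-class assignment.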
# HT1080 IDH1KD tx: qHTS for induction of synthetic lethality in tumor cells producing 2HG: qHTS for the HT-1080-IDH1KD cell line | HT-1080 IDH1 knockdown viability, ATP luminescence, 48 h | Potency, µM (highest dose often 46.1 µM), for inactives: at the top dose activity, negative = toxicity, actives largely listed as cytotoxic | 360,000 compounds, 2% hits;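 further: potency means the concentration at half of the fitted maximal effect; 0% = DMSO wells and -100% = cell-free medium wells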
#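 Knockdown cells (IDH1KD HT-1080) received compounds 2 h after plating at 750 cells/well and were kept 48 h at 37 °C in 5% FBS RPMI. A CellTiter-Glo luminescence read gave % activity for curve fitting.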
# IL-1B inflam inh: qHTS for Inhibitors of Inflammasome Signaling: IL-1-beta AlphaLISA Primary Screen | THP-1 LPS/ATP IL-1B secretion, AlphaLISA, 16 h; stronger effect = lower value | activity change, % at 57.5 µM | 360,000 compounds, 4.7% hits; in the data active means activity change below about -50%; inconclusive means mostly about -30% to -49%
#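 Secreted IL-1B measured by AlphaLISA bead assay after 16 h compound exposure of THP-1 cells; compounds (final up to 57.5 uM) added 1 h before LPS (250 ng/mL) and ATP (1.25 mM) stimulation; lower signal means less secretion.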
# TDP1 cell CPT: qHTS for Inhibitors of human tyrosyl-DNA phosphodiesterase 1 (TDP1): qHTS in cells in presence of CPT; Potency, µM (top dose mostly 46.2 µM), without a hit: top-dose activity change, negative = growth inhibition, most hits filed as inhibitors; 420,000 compounds, 12% hits; AID 686979, 2013; chicken DT40 Tdp1-/-;hTDP1 cells + 20 nM CPT, ATP luminescence, 48 h; further: potency means the concentration at half of the fitted maximal effect; nearly all actives have a fitted effect of over 55% in size
#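 Cell growth measured by CellTiter-Glo luminescence after a minimum 48 h, 37 C compound exposure with 20 nM CPT in Tdp1-knockout DT40 cells stably expressing hTDP1, seeded 400/well; qHTS titration format.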
# * marks the source's active call; other numbers are inactive results; u = inconclusive; x = not tested or not shown; [ ] = another dose, or the depositor's remark. Unless noted, the call rests on the fitted dose curve; in most records, active means well fitted curve in the direction sought with a large enough effect; inconclusive means small, poorly fitted or top-dose-only effect, or another doubt; inactive means no such curve, though single readings can be large; an effect the other way counts as inactive or inconclusive. Unless noted, on the % scale 0 is the no-effect control and ±100 the full control effect.
SMILES,TDP1 cell noCPT,HT1080-NT tox,HT1080 IDH1KD tx,IL-1B inflam inh,TDP1 cell CPT
COc1ccc(N2CCN(C(c3cccc(OC)c3OC)c3nnnn3C3CCCC3)CC2)cc1 (configuration not stated),u,-17.0%,-16.8%,u,u
CCOc1ccc(CCNc2nc3ccc(C)cc3n3cnnc23)cc1OCC,16.4µM*,17.4%,-6.8%,52.0,u
Cc1ccc(C)c(N(C(=O)Cn2nnc(-c3cccs3)n2)C(C(=O)NC2CC2)c2ccc(C)o2)c1 (configuration not stated),11.2µM*,0.0%,4.8%,18.3,u
CN(Cc1ccccc1)C(=O)[C@H]1CCC(=O)N1Cc1ccco1,-15.0%,-3.3%,-8.0%,5.0,-16.0%
CCOc1ccc(S(=O)(=O)Nc2cccc(C(=O)NCC(c3ccco3)N3CCCC3)c2)cc1 (configuration not stated),-4.7%,-3.7%[9.24 µM],-6.1%,4.1,-14.2%
CC(=O)CSc1nnc(Cc2ccc3c(c2)OCO3)o1,-12.5%,-7.7%,1.0%,8.0,1.3%
c1ccc(Sc2nc(N3CCCCC3)nc(N3CCCCC3)n2)nc1,18.4µM*,4.4%,1.6%,23.0,u
O=C(c1cc2ccccc2oc1=O)N(c1ccc(Cl)cc1)C1C=CS(=O)(=O)C1 (configuration not stated),u,7.7%,9.6%,0.0,16.4µM*
Cc1cccc(NC(=O)Cn2c(=O)nc(-c3ccccc3)c3ccccc32)c1C,20.6µM*,x,x,x,u
COc1ccc(NC(=O)C(=O)NCC(c2ccco2)N2CCc3ccccc3C2)cc1OC (configuration not stated),u,-1.5%,-3.0%,-2.8,u
Cc1ccc(C(=O)NNC(=O)CSc2nc(N)cc(N)n2)cc1,-16.9%,14.3%,9.3%,1.2,u
CCOC(=O)c1cnc2ccc(OCC)cc2c1NCCN1CCOCC1,20.6µM*,8.6%,8.7%,-25.2,u
CC(=O)N1CCCc2cc(S(=O)(=O)N3CCCC(C(=O)Nc4ccccc4C)C3)ccc21 (configuration not stated),-9.7%,6.8%,0.3%,13.6,u
CCCCC(CC)CNC(=O)c1[nH]c(C)c(C(C)=O)c1C (configuration not stated),23.1µM*,11.9%,-6.9%,24.9,u
CC(C)(C)OC(=O)C[C@H]1C/C=C\C[C@H](CC(=O)N[C@H](CO)Cc2ccccc2)C(=O)N[C@H](Cc2ccccc2)COC1=O,23.1µM*,0.6%,1.4%,-57.9*,23.1µM*
Cn1cc(CNC(=O)c2ccc3nc(Cc4ccccc4F)oc3c2)cn1,u,-2.1%,-3.9%,-4.0,-21.1%
O=C(Nc1nc(-c2ccc(F)cc2)cs1)c1cccc(N2C(=O)CCC2=O)c1,u,-1.7%,-0.6%,0.0,u
CCc1ccc([C@@H]2CC=C(C(=O)O)CN2S(=O)(=O)c2ccc(C)cc2)cc1,-22.5%,2.0%,9.3%,13.1,-1.3%
O=C(Nc1ccc(OC(F)F)cc1)c1ncc(Cl)c(Cl)c1Cl,0.2%,-3.9%,13.9%,-157.6*,17.7%
COc1cccc(-c2nc3nc(C)cc(C)n3c2NCc2ccccc2)c1,11.6µM*,-3.4%,-2.1%,11.9,u
CN(c1ccc(F)cc1)S(=O)(=O)N1CCCC(C(=O)NCc2cccc(Br)c2)C1 (configuration not stated),11.6µM*,x,x,x,14.6µM*
CCOC(=O)c1ccc(NC(=O)CN2Cc3ccccc3C2=O)cc1,-16.1%,x,x,x,-23.5%
COc1ccc(NC(=O)C[C@H]2C(=O)N(c3ccccc3)C[C@@H]2Cc2ccccc2)cc1,u,0.9%,-9.9%,-22.7,-23.5%
Oc1ccc(CN2CCCc3ccccc32)c2cccnc12,4.61µM*,-28.3%,u,34.1,3.66µM*
O=C(N/N=C/c1[nH]c2ccccc2c1Cl)c1cccc(Br)c1,u,-6.6%,-1.2%,-83.9*,4.1%
SMILES,TDP1 cell noCPT,HT1080-NT tox,HT1080 IDH1KD tx,IL-1B inflam inh,TDP1 cell CPT
CCc1ccc2c(c1)c(=O)c(S(=O)(=O)c1ccc(F)cc1)cn2CC(=O)Nc1ccc(C)cc1C,6.51µM*,x,x,x,u
O=C(/C=C\c1ccco1)Nc1nc(-c2ccccc2)cs1,-16.8%,10.3%,11.9%,0.0,18.1%
CCOC(=O)c1cc(C)sc1NC(=O)CN1CCN(C(=O)c2ccco2)CC1,u,-7.3%,-16.1%,0.0,23.1µM*
COc1cc(CNCc2ccccn2)ccc1OCC(=O)NC1CCCCC1,-23.5%,8.1%,-8.5%,14.0,-21.2%
COCCNCCCCSc1ccc(Cl)cc1,18.4µM*,-20.8%,-12.8%,-6.0,14.6µM*
CCCCN1CC(=O)N2[C@H]3c4ccccc4OC[C@@H]3[C@H](C(=O)OCC)[C@]2(C)C1=O,12.3%,6.5%,9.5%,31.5,6.3%
COc1cccc(-c2nc3nc(C)cc(C)n3c2Nc2ccc3c(c2)OCCO3)c1,25.9µM*,7.4%,-12.2%,6.5,u
COc1cccc(CNC(=O)Cc2ccc(OC)c(S(=O)(=O)N3CCOCC3)c2)c1,-14.8%,-6.3%,-1.0%,-8.2,1.2%
NC(=O)[C@@H]1C[C@]2(NC(=O)NC2=O)c2cc(F)ccc2O1,-9.0%,x,x,x,14.7%
COc1cc(OC)c(OC)cc1CNC(=O)c1cc(S(=O)(=O)N(C)c2ccccc2OC)ccc1C,u,-5.8%[9.24 µM],-9.6%,-1.8,u
CCOc1ccc(C2CC(c3cccc(C)c3)n3ncnc3N2)cc1 (configuration not stated),23.1µM*,3.5%,-6.7%,-12.0,13µM*
NC(=O)CC(NC(=O)c1ccccc1)c1ccc(N2CCN(c3ccc(F)cc3)CC2)c([N+](=O)[O-])c1 (configuration not stated),8.2µM*,5.2%,-5.8%,-12.4,18.4µM*
Cc1cc(C)c(NC(=O)CN)c(C)c1,-7.2%,15.5%,23.7%,-15.1,11.2%
Cc1cc(-c2ccc(C(C)C)c(S(=O)(=O)Nc3ccccn3)c2)on1,17.6%,23.2%,11.9%,-3.5,-1.8%
Brc1ccc(COc2ncnc3ccccc23)cc1,-16.8%,-3.7%,u,-6.9,2.8%
CCc1ccc(S(=O)(=O)c2cn(Cc3ccccc3F)c3cc(OC)c(OC)cc3c2=O)cc1,u,x,x,x,14.6µM*
CC(=O)N/N=C/c1cc([N+](=O)[O-])ccc1OCCOc1ccccc1,16.4µM*,-10.3%,-2.6%,11.6,u
COc1ccc(-c2csc(NC(=O)c3ccc(S(=O)(=O)N4CCc5ccccc5C4)cc3)n2)c(OC)c1,13µM*,0.2%,-9.0%,19.8,u
